IL-1B inflam inh = blocks inflammasome-driven IL-1 beta release | 360,000 tested, 4.7% active | AID 743279 | activity change, % at 57.5 µM | THP-1 LPS/ATP IL-1B secretion, AlphaLISA, 16 h; active compounds read low; in the data active = activity change below about -50%; inconclusive = mostly about -30% to -49%
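Secreted IL-1B measured by AlphaLISA bead assay after 16 h compound exposure of THP-1 cells; compounds (final up to 57.5 uM) added 1 h before LPS (250 ng/mL) and ATP (1.25 mM) stimulation; lower signal means less secretion.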
DT40 TDP1 no CPT = qHTS for Inhibitors of human tyrosyl-DNA phosphodiesterase 1 (TDP1): qHTS in cells in absence of CPT; DT40 Tdp1-/- hTDP1 cells, no CPT, ATP luminescence, 48 h; Potency, µM (titrated, usually from 46.2 µM), without a hit: top-dose activity change, negative = growth inhibition, usual class: inhibitors; 420,000 tested, 15% active; AID 686978, 2013; note: potency is the fitted concentration of half-maximal effect; nearly all actives have a fitted effect of over 55% in size
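Seeded 400 DT40-hTDP1 cells/well (vehicle DMSO, no 20 nM CPT); pinned compounds; ≥48 hr at 37 °C; CellTiter-Glo luminescence as viability measure.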
TDP1 cell CPT = growth inhibition of DT40 Tdp1-/-;hTDP1 cells with camptothecin (screen for TDP1 inhibitors) | 420,000 tested, 12% active | chicken DT40 Tdp1-/-;hTDP1 cells + 20 nM CPT, ATP luminescence, 48 h | AID 686979 | Potency, µM (doses to about 46.2 µM), for the others: at the top dose activity change, negative = growth inhibition, most hits filed as inhibitors; note: potency is the fitted concentration of half-maximal effect; nearly all actives have a fitted effect of over 55% in size
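Cell growth measured by CellTiter-Glo luminescence after a minimum 48 h, 37 C compound exposure with 20 nM CPT in Tdp1-knockout DT40 cells stably expressing hTDP1, seeded 400/well; qHTS titration format.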
HT1080 IDH1KD tx = HT-1080 IDH1 knockdown cell toxicity (counter line). Potency, µM (top dose mostly 46.1 µM), without a hit: at the top dose activity, negative = toxicity, usual class: cytotoxic. HT-1080 IDH1 knockdown viability, ATP luminescence, 48 h. AID 686971. 360,000 tested, 2% active;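 note: potency is the fitted concentration of half-maximal effect; 0% = DMSO wells and -100% = cell-free medium wells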
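Assay cells: HT-1080 with IDH1 knockdown, 750 per well, RPMI/5% FBS. Exposure: 48 h at 37 °C following 2 h pre-incubation. Read: CellTiter-Glo luminescence; fitted concentration-response, curve class assigned.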
HT1080-NT tox = kills 2HG-producing HT-1080-NT fibrosarcoma cells; HT-1080-NT fibrosarcoma viability, CellTiter-Glo ATP luminescence, 48 h; Potency, µM (series often up to 46.1 µM), without a hit: top-dose activity, negative = less viability, hits mostly cytotoxic; 360,000 tested, 1.6% active; AID 686970;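 note: NT is the 2HG producing partner of a matched IDH1 knockdown line; potency is the fitted concentration of half-maximal effect; 0% = DMSO-treated cells and -100% = media-only wells without cells; nearly all actives have a fitted effect of over 55% in size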
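Viability of the 2HG-overproducing fibrosarcoma line after 48 hours of compound exposure at 37 degrees C was determined by luminescence with CellTiter-Glo, and concentration-effect curves were then fitted and categorized.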
Active calls of the source: *; ? = inconclusive; . = no result shown; [ ] = dose if it differs, or a comment. A selection: hits, their analogues and other compounds. The true share with any hit is near 19%. Unless noted, calls come from the whole dose curve; as a rule, active = well fitted curve in the direction sought with a large enough effect; inconclusive = small, poorly fitted or top-dose-only effect, or another doubt; inactive = no such curve, though single readings can be large; an effect the other way counts as inactive or inconclusive. Unless noted, % is set by controls: 0 for no effect and ±100 for the full control effect.

SMILES	IL-1B inflam inh	DT40 TDP1 no CPT	TDP1 cell CPT	HT1080 IDH1KD tx	HT1080-NT tox
O=c1cc(O)c2ccccc2n1Cc1ccccc1	23	3%	0%	13%	4%
O=C(Cn1cnc2cc([N+](=O)[O-])ccc2c1=O)NCc1ccc(Cl)cc1	0	?	-3%	-22%	-28%
CCN(c1ccccc1)S(=O)(=O)c1ccc(OC)c(NC(=O)c2ccco2)c1	14	21µM*	?	-1%	-1%
O=C(Nc1ccccc1Cl)c1c(F)c(F)c(F)c(F)c1F	?	-18%	-11%	2%	-5%
CC(C)C[C@H](NC(=O)c1[nH]cnc1C(=O)N[C@@H](Cc1ccccc1)C(=O)OC(C)(C)C)C(=O)OCc1ccccc1	-6	23µM*	?	?	?
CCCCC(=O)N(C)c1c(CC)nc2c(OCCOC)cccn12	-2	0%	-14%	29%	22%
O=C1NC[C@H](Cc2ccccc2)N(CC2CCN(CC3CCCC3)CC2)C1=O	23	-1%	-6%	8%	12%
CCc1cccc(-n2c(C)nc3c(cnn3-c3ccc(Cl)cc3)c2=O)c1	.	4.1µM*	5.8µM*	.	.
COc1ccccc1CN1CC2(CCN(C(=O)c3cc(C(F)(F)F)cc(C(F)(F)F)c3)CC2)C1	.	?	3%	.	.
NC(Cc1ccc(C(F)(F)F)cc1)c1csc(NC(=O)Nc2ccccc2Cc2ccccc2)n1 (centres undefined)	-61*	23µM*	?	23µM*	8.2µM*
Cc1ccccc1CNC(=O)C(=O)NCC(c1ccco1)S(=O)(=O)c1ccccc1 (centres undefined)	.	?	-18%	.	.
CCC(CO)NC(=O)c1cccc(S(=O)(=O)N2c3ccccc3CC2C)c1 (centres undefined)	14	?	-8%	-5%	-3%
CCN(C(=O)CN1C(=O)COc2ccc(S(=O)(=O)N3CCOCC3)cc21)c1ccc(OC)cc1	-6	?	-7%	16%	0%
CCCCCCN1CCN(C2CN(CCc3ccccc3)S(=O)(=O)C2)CC1 (centres undefined)	-3	16µM*	?	4%	0%
O=C(N/N=C/c1cccc([N+](=O)[O-])c1)c1ccccc1-n1cccc1	-7	?	-4%	26%	-2%
c1ccc2c(c1)CCNC2c1ccncc1 (centres undefined)	18	-5%	6%	2%	0%
Cn1cc([N+](=O)[O-])c(C(=O)Nc2ccn(Cc3c(F)c(F)cc(F)c3F)n2)n1	.	-1%	-15%	6.3µM*	7.1µM*
CN(C)c1ccc(/C=C/c2ccnc3c(Cl)cccc23)cc1	.	7.9µM*	11µM*	.	.
COc1ccc(OC)c(C2=CC(=O)C[C@H](c3ccc4c(c3)OCO4)C2)c1	6	10µM*	7.3µM*	?	?
COCC(=O)Nc1ccc2c(c1)[C@@H]1C[C@H](CC(=O)OC)O[C@@H](CO)[C@@H]1O2	19	3%	22%	4%	0%
CCC(C)[C@H](NC(=O)N1CCn2c1nc1ccccc12)C(=O)NCCc1ccc(OC)c(OC)c1 (some centres undefined)	-9	16µM*	15µM*	0%	-11%
CCS(=O)(=O)c1ncc(N(Cc2ccccc2)Cc2ccco2)c(C(=O)Nc2ccccc2C)n1	.	-23%	-18%	.	.
O=C(CCN1CCCCC1)c1ccc2c(c1)OCO2	-19	10µM*	7.3µM*	-2%	-22%
CC1(C)O[C@@H]2[C@H](O1)[C@@H](COS(=O)(=O)O)O[C@H]2n1c(=S)[nH]c2c(=O)[nH]c(N)nc21	14	-7%	2%	8%	?
COc1ccc(CN2CCN(C(=O)c3ccco3)CC2)cc1OCc1ccccc1	-19	15µM*	?	-19%	-12%
SMILES	IL-1B inflam inh	DT40 TDP1 no CPT	TDP1 cell CPT	HT1080 IDH1KD tx	HT1080-NT tox
O=[N+]([O-])c1ccc(/C=C/c2ccnc3ccccc23)cc1	.	16µM*	11µM*	.	.
C#CCNC(=O)C[C@@H]1C[C@@]2(C(=O)OC)CCCCC=C2N(CCCCCCCC)C1=O	-13	23µM*	16µM*	?	-12%
COc1ccc(-c2cc(C(F)(F)F)nc(N3CCOCC3)n2)cc1OC	-19	10µM*	?	2%	1%
COc1ccc(C2c3cc(OC)c(OC)cc3CC(=O)N2c2ccc(C)cc2)cc1 (centres undefined)	.	21µM*	13µM*	.	.
CC1Cc2ccccc2N1C(=O)C1CCN(S(=O)(=O)c2cccs2)CC1 (centres undefined)	-67*	-11%	?	-1%	13%
COCCN(C(=O)C(C)C)c1nnc(-c2ccc(C)cc2)s1	-22	?	?	-3%	2%
CC[C@]12c3[nH]c4ccc(OC)cc4c3CCN1C(=O)C(CC(=O)NCCCOC)C[C@@H]2C(=O)N1CCN(C(=O)c2ccco2)CC1 (some centres undefined)	0	1%	10%	4%	3%
O=C(O)CSc1nc(-c2ccccc2)nc2c1CCCC2	41	19%	-11%	-5%	-2%
CC(=O)NCCNc1nc2cc(-c3cccc(Cl)c3)sc2c(=O)n1C	-13	-22%	-1%	-15%	-5%
CC(C)CC(N)C(=O)OCc1ccc([N+](=O)[O-])cc1 (centres undefined)	17	-14%	0%	10%	13%
COC(=O)CCNC(=O)N1CCN(c2nnc(C)c3c(C)n(-c4ccccc4)nc23)CC1	.	-14%	-2%	.	.
O=S(=O)(c1ccc(OCC(O)CNC23CC4CC(CC(C4)C2)C3)c(Cl)c1)N1CCOCC1 (centres undefined)	-78*	16µM*	?	13µM*	21µM*
c1ccc2oc(CCc3nc4ccccc4o3)nc2c1	-6	0%	3%	4%	12%
COc1cc2c(cc1OC)C(=S)NC(C)(C)C2	-9	14%	15%	?	10µM*
CCOc1ccc(NC2SC(=O)N(Cc3ccccc3)C2=O)cc1 (centres undefined)	.	-15%	7%	.	.
COc1ccccc1C(=O)C1CCCN(Cc2cn[nH]c2C2CCCCC2)C1 (centres undefined)	?	?	2%	-18%	-11%
O=C(CN1CCOCC1)Nc1ccccc1F	12	10%	-3%	10%	11%
COc1ccc(C(C)(O)c2nc(-c3cccc(O)c3)cs2)cc1 (centres undefined)	?	23µM*	18µM*	8.2µM*	?

Bioassay records (PubChem BioAssay)
